High-throughput results from PubChem BioAssay.
In the library only some 5.7% were active in any assay of this set; here they are far more common.
MKP-1 inh: MKP-1 phosphatase inhibitors, primary screen, biochemical, in vitro. Dual specificity protein phosphatase 1 (Homo sapiens), P28562. hit rate 0.15% among 65,000. inhibition, %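 (compounds tested at a single concentration somewhere between 10 and 100 µM)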. AID 374, 2006. recombinant MKP-1, OMFP hydrolysis fluorescence;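 active = inhibition above about 50%, limit read from the data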;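 also: 0% = DMSO max control wells and 100% = wells with enzyme stopped by NaOH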
Target sequence (P28562 whole entry, looked up): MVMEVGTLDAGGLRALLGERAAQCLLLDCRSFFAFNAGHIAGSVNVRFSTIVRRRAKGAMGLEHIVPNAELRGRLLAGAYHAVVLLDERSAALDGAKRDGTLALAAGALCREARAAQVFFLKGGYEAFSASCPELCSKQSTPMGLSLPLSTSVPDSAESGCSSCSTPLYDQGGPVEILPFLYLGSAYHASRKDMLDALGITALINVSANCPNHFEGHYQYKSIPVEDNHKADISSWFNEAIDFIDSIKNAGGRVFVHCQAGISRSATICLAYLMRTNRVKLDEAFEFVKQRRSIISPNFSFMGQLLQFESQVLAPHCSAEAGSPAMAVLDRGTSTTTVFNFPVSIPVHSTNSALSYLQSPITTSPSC
Cdc25B block: inhibitors of Cdc25B phosphatase catalytic domain, primary screen, biochemical, OMFP fluorescence; inhibition, %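 (compounds tested at 10 µM final in the well)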; hit rate 0.1% among 65,000; recombinant Cdc25B, OMFP fluorescence Ex485/Em525; in the data active = inhibition above about 50%
Hsp90 block: tumor Hsp90 inhibitors, primary screen, cell lysate, fluorescence polarization, NCI-N417 lysate; Heat shock protein HSP 90-alpha (Homo sapiens), P07900; Cy3B-geldanamycin FP displacement; inhibition, % at 30 µM; hit rate 0.35% among 64,000;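 active = inhibition above 50%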;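 also: 0% = tracer plus lysate wells and 100% = tracer alone without lysate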
Autofluor 339: intrinsic fluorescence of library compounds, ex339/em460 – biochemical, MLSMR library, data from DPM-DC assay, artefact control, profiling panel; compound autofluorescence, ex339/em460 nm, NADH buffer; active compounds read high; 1 = no-compound wells, NADH background; fluorescence fold increase at 10 µM; hit rate 5.5% among 65,000; AID 709, 2007;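 active = at 10 µM, mean starting fluorescence two-fold or more over control wells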;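 also: signal is the first read of a kinetic run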
NADH enzymes: inhibitors of PK/LDH coupling enzymes, profiling panel, artefact control, biochemical, MLSMR library; IC50, µM (top dose mostly 10 µM), for inactives: top-dose inhibition; coupled PK/LDH NADH assays, four targets; hit rate 0.02% among 65,000;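 active = single-dose screening hits from any of four coupled enzyme assays that gave an IC50 when retested across doses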;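 also: the DPM-DC format reads NADH fluorescence rather than 340 nm absorbance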
A340 absorber: compound light absorbance at 340 nm, profiling panel, artefact control, biochemical, MLSMR library, data from PS, PMK, MK assays; compound absorbance at 340 nm, fold over control; 65,000 tested, under 10 active; fold change at 10 µM;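 active = at 10 µM dose, initial 340 nm absorbance at least 2 fold that of control wells; inactive = change under 2 fold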;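 also: initial absorbance extrapolated from kinetic A340 decline of NADH oxidation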
* = called active by the depositor; i = inactive; . = no result shown.

SMILES | MKP-1 inh | Cdc25B block | Hsp90 block | Autofluor 339 | NADH enzymes | A340 absorber
Cc1cccc(-n2nc3c(c2NC(=O)c2ccc(Br)o2)CSC3)c1 | 38.9 | 36.3 | -5.3 | 1.11 | 2.0% | 1.04
CCOCCCNS(=O)(=O)c1ccc2c(c1)CCN2C(C)=O | -6.4 | -1.9 | -3.2 | 1.11 | 5.0% | 1.05
Cc1ccc(S(=O)(=O)Nc2nc3ccccc3nc2NCc2ccco2)cc1C | -11.1 | 8.4 | -11.0 | 2.13* | 10.0% | 1.08
Cn1c2c(c(=O)n(C)c1=O)C(c1cccc(Br)c1)C1C(=O)c3ccccc3C1=N2 (configuration not stated) | 10.6 | -5.8 | -5.8 | 1.06 | 4.0% | 1
CCC1CCCCN1C(=O)CSc1nnc(CNC(=O)COc2ccc(Cl)cc2)o1 (configuration not stated) | 17.8 | 3.2 | -2.6 | 1.03 | 9.0% | 1.01
COc1ccc2c(-c3cccnc3)cc(=O)[nH]c2c1 | 11.7 | 2.4 | -0.9 | 2.13* | 6.0% | 1.02
Cc1oc2cc(OC(C)C(=O)O)ccc2c(=O)c1Oc1ccccc1 (configuration not stated) | 24.2 | -2.7 | -2.3 | 0.94 | 11.0% | 1.01
CSc1cccc(NC(=O)CN(C)S(=O)(=O)c2ccc(C)cc2)c1 | . | . | . | 1.11 | 2.0% | 1.02
COc1ccccc1NC(=O)C1CCCCC1 | 2.9 | -6.3 | -0.1 | 1.12 | 0.0% | 1.07
CCCOc1ccc(-c2nc(C#N)c(N3CCN(C)CC3)o2)cc1 | -2.7 | 1.9 | 1.2 | 3.87* | 2.0% | 1.1
COc1ccc(-c2cc(C(F)F)n3ncc(C(=O)N4CCN5CCCC5C4)c3n2)cc1 (configuration not stated) | 5.5 | -12.9 | -2.4 | 3.56* | 9.0% | 1.13
O=C(NCc1nnc(SCC(=O)N2CCC(Cc3ccccc3)CC2)o1)c1ccccc1F | 7.1 | -8.4 | -1.4 | 1.05 | 2.0% | 0.99
O=C(Nc1cccc2nsnc12)c1ccc2c(c1)OCCO2 | 5.0 | -9.1 | -4.0 | 1.77 | 10.0% | 0.99
CCOC(=O)C1=C(C)NC(SCc2cc(=O)[nH][nH]2)=C(C#N)C1c1cccs1 (configuration not stated) | 2.5 | -3.3 | -10.7 | 1.08 | 4.0% | 1.04
CC(C)NC[C@H](O)COc1ccc(CC(N)=O)cc1 | . | . | 2.6 | . | . | .
CN(C)C(=O)c1c(-c2ccccc2)oc2ccc(O)cc12 | 4.4 | -10.8 | . | 2.22* | 3.0% | 1.12
Cc1c(C)c2cc(Cl)c(O)c(CN3CCCCC3)c2oc1=O | -8.9 | 2.3 | 2.1 | 2.48* | 1.0% | 1.02
Cc1cccc(Nc2ncc3c(n2)CC(c2ccco2)CC3=O)c1 (configuration not stated) | -2.8 | 3.1 | -2.3 | 1.62 | 4.0% | 1
N#Cc1c(N)n(CCOC(=O)c2cccc(Br)c2)c2nc3ccccc3nc12 | 0.9 | 3.4 | -5.7 | 2.44* | 3.0% | 1
N#CC(=C(\N)Sc1ccccc1N)/C(C#N)=C(/N)Sc1ccccc1N | . | . | i | . | . | .
CCc1nnc(NC(=O)C2CCCN2C(=O)NC2CCCCC2)s1 (configuration not stated) | 3.3 | -8.5 | 0.7 | 1.06 | 3.0% | 1.06
COc1ccc(NC(=O)Cn2nnc(-c3ccccc3NC(=O)c3cccs3)n2)cc1 | 30.1 | 11.8 | 1.6 | 3.55* | 6.0% | 1.05
O=C(NCCCN1CCOCC1)c1cc2c(=O)[nH]c3ccccc3c2s1 | 27.8 | -11.4 | -4.1 | 4.73* | 7.0% | 1.11
Cn1c(C(=O)NCc2cccs2)cc2c(=O)n(C)c3ccccc3c21 | 5.7 | -25.4 | -3.5 | 1.42 | 6.0% | 1.07
CCC(=O)N[C@@H]1CC(C(C)(C)NC(=O)CC)CC=C1C (some centres not stated) | -5.9 | -18.5 | -3.4 | 1.04 | 3.0% | 0.97
SMILES | MKP-1 inh | Cdc25B block | Hsp90 block | Autofluor 339 | NADH enzymes | A340 absorber
NC(=O)c1nc(C2CCCCC2)nc2c1[nH]c(=O)n2-c1ccc(F)cc1 | -3.1 | -14.5 | -1.2 | 2.12* | 6.0% | 1.04
CC1CCCC(C)N1CCNC(=O)C1CCN(S(=O)(=O)N2CCCCC2)CC1 (configuration not stated) | 1.9 | -20.9 | -3.3 | 1.03 | 4.0% | 1.02
CC(NC(=O)C1CCCN(S(=O)(=O)c2cnc[nH]2)C1)c1ccccc1 (configuration not stated) | 3.0 | -8.7 | -1.9 | 0.95 | 5.0% | 0.98
COC(=O)c1[nH]c2cc(OC)ccc2c1N | 0.5 | 1.3 | -11.6 | 3.77* | 8.0% | 1.09
N#Cc1cccc2cnccc12 | 3.9 | 6.1 | 2.6 | 1.1 | 4.0% | 1.03
C=CCn1c(N)c(C(=O)OC(C)(C)C)c2nc3ccccc3nc21 | -19.7 | 8.5 | -5.4 | 2.48* | 5.0% | 0.98
O=C1CCSc2cccc3cccc(c23)N1 | 4.1 | -1.8 | -2.1 | 1.11 | 3.0% | 1.04
COC(=O)c1ccc(-c2cc(C(=O)O)c3cc4c(cc3n2)OCCO4)cc1 | 2.3 | 3.4 | 0.2 | 4.89* | 9.0% | 1.17
O=C(O)c1ccc2c3c(ncnc13)-c1ccccc1C2=O | -10.0 | -0.8 | 89.5* | 0.99 | 5.0% | 1.05
O=C(O)c1cc2c([nH]c1=O)CCCC2 | -0.8 | 5.2 | 2.6 | 2.3* | 4.0% | 1.01
COc1ccccc1NC(=O)NCCN1C(=O)C2C3C=CC(C3)C2C1=O (configuration not stated) | -6.1 | 2.9 | -0.8 | 1.01 | 2.0% | 1.05
COc1ccc(-c2nc(C#N)c(NCCc3ccccc3)o2)cc1OC | -6.3 | -11.4 | -0.6 | 3.89* | 12.0% | 1.07
O=c1[nH]c2ccccc2cc1-c1noc(-c2cccnc2)n1 | -1.2 | -11.8 | 3.6 | 4.18* | 7.0% | 1.08
O=C(c1ccco1)N1CCN(c2nc3ccccc3n3nnnc23)CC1 | 4.1 | -6.3 | 1.9 | 1.55 | 6.0% | 1.06
O=[n+]1cc(-c2cc3ccccc3o2)n([O-])c2c1CCCC2 | -7.2 | 1.9 | 0.8 | 2.88* | 16.0% | 1.18
COc1ccc(CCn2c(=N)c(C(=O)N3CCN(C)CC3)cc3c(=O)n4ccccc4nc32)cc1 | -9.6 | 1.2 | -4.2 | 1.6 | 9.0% | 1.09
CCC(O)CNc1nc(SC)nc2sc3c(c12)CCN(C)C3 (configuration not stated) | 6.4 | -7.5 | . | 2.22* | 5.0% | 1.04
O=C(CN1CCOCC1)Nc1c2c(nc3ccccc13)N(Cc1ccccc1)CC2 | 0.0 | 8.6 | -4.7 | 3.71* | 10.0% | 1.06
O=C1C(c2ccncc2)N(CCC2=CCCCC2)C(=O)CN1C1CCCCC1 (configuration not stated) | 29.6 | 0.3 | -0.3 | 0.99 | 3.0% | 1
CS(=O)(=O)N1CCC(C(=O)c2cccc(Cl)c2)CC1 | 9.1 | -6.3 | 0.3 | 1.13 | 4.0% | 1.03
COC(=O)c1oc2ccc(OC)cc2c1N | 3.5 | 2.5 | 1.6 | 2.62* | 8.0% | 1.01
Cc1ccc2c(c1)c1c(n2CC(O)Cn2nc(C)c(Br)c2C)C(=O)CCC1 (configuration not stated) | 25.3 | -3.6 | -0.5 | 1.94 | 2.0% | 1
COc1cc2c(cc1OC)-c1cc(NC3CCCCCCC3)nc(=O)n1CC2 | 31.7 | 8.5 | 5.3 | 2.37* | 11.0% | 1.13
O=C1C(=O)N(CCCn2ccnc2)C(c2cccnc2)/C1=C(/O)c1ccc(Cl)cc1 (configuration not stated) | 2.3 | -5.5 | -5.8 | 1.02 | 8.0% | 1.06
Cc1ccc(OCC(=O)Nc2ccc(O)c(C(=O)O)c2)cc1C | -1.6 | 5.1 | -5.6 | 3.28* | 8.0% | 1.03
